# Measured values: PubChem BioAssay AID504332 (National Center for Advancing Translational Sciences (NCATS), 2011)
# “And” between values parts separate entries of the source, which are not always exact repeats. Identical values can stand only once. Out of some 350,000 compounds screened, about 31,000 (8.9%) were called active. Entries that show only a call come without a potency. Not shown: some 15% with an inconclusive outcome. The sample as a whole holds a higher share of actives than the screen did. A structure can be active in one record and inactive in another. A number with no mark means an inactive call. Calls come from the whole dose curve; as a rule, active = well fitted inhibition curve with a large enough effect; inconclusive = small, poorly fitted or top-dose-only effect; inactive = no such curve, though single readings can be large or run the other way.
# Target: Histone-lysine N-methyltransferase EHMT2 (Homo sapiens) (UniProt Q96KQ7)
# Sequence (Q96KQ7 913-1193 limits assumed): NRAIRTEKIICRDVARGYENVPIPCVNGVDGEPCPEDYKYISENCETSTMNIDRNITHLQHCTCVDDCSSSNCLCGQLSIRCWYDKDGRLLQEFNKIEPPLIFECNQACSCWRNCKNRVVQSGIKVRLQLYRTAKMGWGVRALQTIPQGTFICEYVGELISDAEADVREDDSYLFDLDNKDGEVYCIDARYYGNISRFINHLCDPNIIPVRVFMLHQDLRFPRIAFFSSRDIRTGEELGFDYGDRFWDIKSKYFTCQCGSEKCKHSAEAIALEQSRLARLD
# Experiment: qHTS Assay for Inhibitors of Histone Lysine Methyltransferase G9a; note: nearly all actives have a fitted effect of over 75% in size
# Details: G9a H3K9 monomethylation, AlphaScreen, 2 h; series mostly up to 59 µM
# How it was run: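 AlphaScreen read-out: biotin-H3K9 peptide (500 nM) methylation by 20 nM enzyme with 20 uM SAM, 2 h at room temperature after 15 min compound preincubation; anti-monomethyl H3K9 antibody plus donor/acceptor beads, 10 min dark.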
# Potency is the fitted concentration of half-maximal effect.
Structure (SMILES),Potency,"activity, negative = inhibition"
COc1cccc(CNCc2ccc3c(c2)OCO3)c1,22.4 µM (active),
CCOC(=O)c1ccc(N2C(=O)c3n[nH]c(-c4ccco4)c3C2c2ccc(O)cc2)cc1 (centres undefined),17.8 µM (active),
O=C(NC1CC(=O)N(c2ccc(F)cc2)C1)C1CCCCC1 (centres undefined),inactive,
c1ccc(Cc2ccc(OCCn3ccnc3)cc2)cc1,inactive,
CCn1c(SCC(=O)Nc2sc(C)c(C)c2C#N)nnc1C1CC1,inactive,
COc1cn(CC(=O)Nc2cccc(C)c2C)c(CN2CCCCC2)cc1=O,inactive,
CC(=O)NS(=O)(=O)c1ccc2c(c1)Cc1cc(S(=O)(=O)NC(C)=O)ccc1-2,,-3.76% [at 0.501 µM]
O=C(O)c1cccc2c1C(=O)N(C1CCCC1)C2,inactive,
O=C(O)/C=C/c1ccc(OCCCF)cc1,inactive,
O=C(COC(=O)c1ccccc1Br)Nc1nnc(-c2ccccc2)o1,inactive,
COc1ccccc1N1CC(C(=O)Nc2nnc(SCC(=O)NC(C)C)s2)CC1=O (centres undefined),,14.1% [at 12.7 µM]
Cc1nc2ccccn2c(=O)c1NC(=O)c1cccs1,inactive,
COc1ccccc1Cc1nc2ccccc2nc1SCC(=O)N1CCCc2ccccc21,inactive,
Cc1cc(C(=O)COc2ccccc2[N+](=O)[O-])c(C)n1-c1cccc(S(=O)(=O)N2CCOCC2)c1,inactive,
CCOc1ccc(CNC(=O)c2ccc3nc(CC)c(CC)nc3c2)cc1OC,inactive,
CCOC(=O)c1ccccc1NC(=O)CSc1nc2ccccc2c(=O)[nH]1,,0.864% [at 102 µM]
Cc1ccc(S(=O)(=O)N2CCc3cc(C(=O)Nc4ccc(Cl)cc4C)ccc32)cc1,inactive,
Cc1ccc(C2CC(c3cccc(C)c3)n3nc(N)nc3N2)cc1 (centres undefined),inactive,
COc1ccc(-c2nc(C)c(CCNC(=O)c3ccc(C(F)(F)F)cc3)s2)cc1OC,inactive,
Cc1ccc(C)c(S(=O)(=O)n2nc(C)c(S(=O)(=O)N3CCC(C)CC3)c2C)c1,inactive,
COc1ccc(/C=C(\C#N)c2c[nH]c3ccccc23)cc1,39.8 µM (active),
Cc1nnc(N2CCC(C(=O)Nc3ccc(F)cc3)CC2)c2nn(-c3ccc(Cl)cc3)c(C)c12,inactive,
CCc1ccc(CNC(=O)C2CCN(c3nnc(C)c4c(C)n(-c5ccc(C)cc5)nc34)CC2)cc1,inactive,
COc1ccc(NS(=O)(=O)c2ccc(C)c(C(=O)NCC(c3cccs3)N3CCOCC3)c2)cc1 (centres undefined),,-6.36% [at 102 µM]

Structure (SMILES),Potency,"activity, negative = inhibition"
COc1ccc(C(=O)Nc2ccc(F)cc2F)cc1,,29.4% [at 12.7 µM]
CSCCC1NC2(C(=O)Nc3ccc(Cl)cc32)[C@@H]2C(=O)N(C3CCCC3)C(=O)[C@H]12 (some centres undefined),50.1 µM (active),
N#C/C(=C/c1ccc(N2CCOCC2)o1)C(=O)N1CCOCC1,7.94 µM (active),
O=C(O)c1ccc2c(c1)N(Cc1ccc(F)cc1)C(=O)c1ccccc1S2=O (centres undefined),inactive,
CCc1ccc(CN(Cc2ccco2)C(=O)c2ccccc2Cl)cc1,inactive,
O=C(NC1CCCC1)c1cc(-c2ccccc2)on1,,7.25% [at 102 µM]
CC(C)c1ccc(C2C(C#N)=C(N)Oc3c2oc(CO)cc3=O)cc1 (centres undefined),inactive,
Cc1c(-c2cccc(NC(=O)C(C)(C)C)c2)nc2ncccn12,inactive,
COc1ccc(C(C)=O)cc1COC(=O)Cn1cnc2ccccc2c1=O,50.1 µM (active),
C=CCO/N=C/C1=C(O)C(C(=O)OC)C(C)(C)CC1=O (centres undefined),15.8 µM (active),
CCOc1ccc2c(c1)c(=O)c(S(=O)(=O)c1ccc(C)cc1)cn2CC,inactive,
O=C1COc2ccc(S(=O)(=O)NCCc3ccc(Cl)cc3)cc2N1,,-10.7% [at 102 µM]
CCN(CC)CCCC(C)Nc1ccnc2cc(Cl)ccc12 (centres undefined),25.1 µM (active),-36.5% [at 2.33 µM] and 28.9% [at 12.7 µM]
CSc1ccccc1NC(=O)COC(=O)CCCOc1ccc(C)cc1,inactive,
O=C(CSc1nc2nccnc2c(=O)n1CCc1c[nH]c2ccccc12)Nc1ccccc1F,inactive,
O=C(NCCc1csc(-c2ccc(C(F)(F)F)cc2)n1)C(=O)Nc1ccc(F)c(Cl)c1,inactive,
CCn1cc2nc(SCc3cccc(F)c3)n(CCc3ccccc3)c(=O)c2n1,inactive,
COc1ccc2c(c1)N(C)/C(=C1/SC(=S)N(NC(C)=O)C1=O)S2,70.8 µM (active),
COc1ccc(NC(=O)CCNS(=O)(=O)c2ccc3c(c2)c(=O)n(C)c(=O)n3C)cc1OC,inactive,
O=C(CSc1oc(-c2ccco2)nc1S(=O)(=O)c1ccccc1)c1ccc(Cl)cc1,inactive,
Cc1nc2cc(NCc3cccs3)ccc2n1C,7.94 µM (active),
COc1ccc(/C=C/C(=O)N2CCCC2)cc1OC,inactive,
O=C(C1=C(O)C(=O)N(c2ncccn2)C1c1cccs1)c1ccco1 (centres undefined),10 µM (active),
COc1cccc(CNC(=O)C2CCC(CNS(=O)(=O)c3cccs3)CC2)c1 (centres undefined),inactive,

Structure (SMILES),Potency,"activity, negative = inhibition"
O=C(Nc1cccc(NC(=O)N2CCN(c3ccccc3)CC2)c1)N1CCN(c2ccccc2)CC1,inactive,
CC1(C)Cc2c(sc(NC(=O)C(=O)N3CCOCC3)c2C#N)CO1,35.5 µM (active),
CCCCN(CC)C(=O)c1ccc2c(c1)OCO2,inactive,
Cc1ccc(CNS(=O)(=O)c2ccc(-c3cc(C(F)(F)F)on3)s2)cc1,inactive,
O=C(N/N=C\c1cc2c(cc1Cl)OCO2)c1ccc(Br)s1,,-6.61% [at 102 µM]
Cc1cc(NC(=O)C(C)SCC(=O)Nc2ccccc2N2CCCCC2)no1 (centres undefined),inactive,
Cc1ccc(C(=O)CN2C(=O)NC3(CCOc4ccccc43)C2=O)s1 (centres undefined),,-5.02% [at 2.33 µM]
O=C(Cc1ccccc1)NNS(=O)(=O)c1ccc([N+](=O)[O-])cc1,inactive,
COc1ccc(OC)c(-c2csc(-c3c(N)c(C(=O)c4ccccc4)n4ccccc34)n2)c1,inactive,
CC(CNC(=O)c1nnc(Cc2cccc(F)c2)o1)c1ccccc1 (centres undefined),inactive,
Cc1ccc(NC(=O)C(C)OC(=O)Cc2c[nH]c3ccccc23)cc1S(=O)(=O)N1CCOCC1 (centres undefined),35.5 µM (active),
CN1/C(=C\C(=O)c2cccnc2Cl)C(C)(C)c2ccccc21,inactive,
CCOC(=O)C1=C(C)NC(=O)NC1c1ccccc1 (centres undefined),,-1.24% [at 102 µM]
Cc1nn(-c2ccccc2)c2c1C(c1ccc(F)cc1)C(C#N)=C(N)O2 (centres undefined),50.1 µM (active),
COc1ccccc1C(=O)NN1C(=O)C2C3C=CC(O3)C2C1=O (centres undefined),35.5 µM (active),
CCCN(C(=O)Cn1cc(S(=O)(=O)N2CCN(c3ccccc3F)CC2)c2ccccc2c1=O)c1cccc(C)c1,inactive,
Cc1cc(C)n(-c2ccc(C(=O)O)cc2[N+](=O)[O-])n1,inactive,
CC(=O)Nc1c2c(nn1-c1cccc(C)c1)CSC2,inactive,
COc1ccccc1C(=O)NC(CCSC)C(=O)N1CCN(C(C)=O)CC1 (centres undefined),,8.08% [at 12.7 µM]
COc1ccc(N2CCN(Cc3nc4c(c(=O)[nH]c(=O)n4C)n3Cc3ccc(Cl)cc3)CC2)cc1,inactive,
CC(C)(CNC(=O)CNC(=O)C1CCCCC1)N1CCOCC1,,-2.59% [at 12.7 µM]
O=C1Nc2ccccc2/C1=C/c1ccnc2ccccc12,inactive,
Cc1ccc2nc(NC(=O)C3CCN(S(=O)(=O)c4ccc5c(c4)oc(=O)n5C)CC3)sc2c1,inactive,
Cc1ccc(NS(=O)(=O)c2ccc(C(=O)NCCCN3CCOCC3)cc2)cc1,inactive,

Structure (SMILES),Potency,"activity, negative = inhibition"
Cc1cccc(NS(=O)(=O)c2cccc(C(=O)NNC(=O)c3ccccc3O)c2)c1,,56.9% [at 12.7 µM]
COc1cccc(C(=O)CC(=O)C(=O)Nc2ccc([N+](=O)[O-])cc2C)c1,inactive,
O=C(Nc1ccc(Cl)cc1)C1c2cccc[n+]2CC(=O)N1Cc1ccc2c(c1)OCO2 (centres undefined),22.4 µM (active),
Cc1ccc(C(=O)c2c(NC(=O)c3ccncc3)sc3c2CCCC3)cc1,15.8 µM (active),
CCOC(=O)c1cc2ccccc2n1CC(=O)c1ccccc1,inactive,
O=C1c2oc3ccccc3c(=O)c2C(c2cccc(O)c2)N1c1ccccn1 (centres undefined),,4.82% [at 102 µM]
CCCCn1c(=O)c2oc3ccccc3c2n(CC(=O)Nc2ccccc2OC)c1=O,inactive,
O=C(Nc1cccc([N+](=O)[O-])c1)N1CCc2ccccc2C1,inactive,
CCCn1c(=N)n(CC(O)COc2ccccc2OC)c2ccccc21 (centres undefined),inactive,
CCC(C)N(C(=O)CSc1nnnn1-c1ccccc1OC)C1CCS(=O)(=O)C1 (centres undefined),inactive,
COc1cccc(NC(=O)CN(C)CC(=O)Nc2ccc3c(c2)CCC3)c1,,-6.51% [at 102 µM]
COc1ccc(N(Cc2ccccc2)S(=O)(=O)c2cccc(C(=O)O)c2)cc1,inactive,
COc1ccccc1C1CCN(c2ccc([N+](=O)[O-])cn2)CC1,,-8.3% [at 102 µM]
Cn1c(-c2sccc2OCc2cccc(C(F)(F)F)c2)n[nH]c1=S,4.47 µM (active),
CC(NC(=O)CCc1cn(Cc2ccccc2Cl)c2ccccc12)c1ccccc1 (centres undefined),inactive,
O=C1CC2(CCN(C(=O)COc3ccc(F)cc3)CC2)Oc2ccccc21,inactive,
COc1ccc(CCC(=O)NCc2ccc3c(c2)CCN3C(=O)c2ccc(F)cc2)cc1,inactive,
COc1ccc(-c2c3c(=O)n(C)c(=O)n(C)c3c3c(C)nc4ccccc4n23)cc1,inactive,
C[C@]1(C(=O)NCCc2c[nH]c3ccccc23)C=C[C@@H](Cc2ccccc2)N1C(=O)c1ccccc1,50.1 µM (active),
O=C(O)COc1nsnc1N1CCOCC1,,20.7% [at 102 µM]
CC1CN(c2nc(-c3ccccc3)nnc2-c2ccccc2)CC(C)O1 (centres undefined),inactive,
